Measured values: PubChem BioAssay
Unmarked numbers belong to inactive results. How the calls were made is not given here.

biological target: Pantothenate synthetase (Mycobacterium tuberculosis (strain ATCC 25618 / H37Rv)) (UniProt P9WIL5); experiment: Coupled enzyme confirmation of inhibitors against recombinant Mtb PanC (AID 375); details: coupled enzyme assay; at 10 µM, active compounds read high;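 further: 0% = full reaction with vehicle and 100% = no enzyme background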
Sequence (P9WIL5 whole entry, looked up): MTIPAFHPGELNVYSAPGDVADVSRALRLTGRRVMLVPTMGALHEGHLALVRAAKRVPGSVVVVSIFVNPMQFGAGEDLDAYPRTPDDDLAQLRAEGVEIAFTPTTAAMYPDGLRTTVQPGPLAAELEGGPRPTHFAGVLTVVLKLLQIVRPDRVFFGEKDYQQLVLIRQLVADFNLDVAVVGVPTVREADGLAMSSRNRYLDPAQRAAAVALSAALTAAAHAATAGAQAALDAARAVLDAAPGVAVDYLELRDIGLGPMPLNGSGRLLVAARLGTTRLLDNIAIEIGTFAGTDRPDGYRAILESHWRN

How did the inhibition turn out when `COc1ccc(-c2nc(CSCC(=O)NCc3ccc4c(c3)OCO4)c(C)o2)cc1OC` was run?
The inhibition was 0%.

With `CCn1c(NC(=O)c2cccc(Cn3cc(Cl)cn3)c2)nc2ccccc21` as the compound, how does the inhibition read?
The inhibition was 0%.

How did the inhibition turn out when `O=C(O)[C@@H]1CCCN1c1ncnc2sc3c(c12)CCC3` was run?
The inhibition was 6%.

With `Cn1c(=O)[nH]c(=O)c2c1nc(CN1CCN(c3cccc(Cl)c3)CC1)n2CCc1ccccc1` as the compound, how does the inhibition read?
The inhibition was 4%.

How did the inhibition turn out when `CCn1nnc(NC(=O)c2ccc(-c3ccc(Cl)cc3)o2)n1` was run?
The inhibition was 2%.

How did the inhibition turn out when `COC(=O)c1cc(Oc2ccc(C(=O)OC)cc2N)cc(C(=O)OC)c1` was run?
The inhibition was 0%.

How did the inhibition turn out when `Clc1ccc(SCCCCn2ccnc2)cc1` was run?
The inhibition was 8%.

For `COc1cc(NC2c3ccccc3C(=O)N2c2ccc(C)cn2)cc(OC)c1OC` (stereo unspecified), which inhibition is on record?
Its inhibition is 0%.

For `CCCCc1nc(NCCNC(=O)c2ccco2)c(C#N)c2c1CSC(C)(C)C2`, which inhibition is on record?
The inhibition was 3%.

For `C[C@H](NC(=O)Nc1cccc(C(F)(F)F)c1)C(=O)O`, which inhibition is on record?
Its inhibition is 0%.

Which inhibition does the source give for `Cc1ccc(S(=O)(=O)Cn2nnnc2C(C(C)C)N2CCN(C(=O)c3ccco3)CC2)cc1` (stereo unspecified) here?
The inhibition was 0%.

With `Cn1cc(NC(=O)c2cc(NC(=O)c3cc(NC=O)cn3C)cn2C)cc1C(=O)NCCC(=N)N` as the compound, how does the inhibition read?
Its inhibition is 10%.

How did the inhibition turn out when `COc1ccc(C2/C(=C(/O)c3ccccc3)C(=O)C(=O)N2C)cc1` (stereo unspecified) was run?
Its inhibition is 0%.

Which inhibition does the source give for `COc1ccccc1-c1noc(-c2cccnc2)n1` here?
The inhibition was 13%.

How did the inhibition turn out when `O=C(COC(=O)c1ccc(Br)o1)Nc1ccc(S(=O)(=O)N2CCCC2)cc1` was run?
The inhibition was 5%.

How did the inhibition turn out when `CCn1c(SCC(=O)Nc2ccc(C(C)=O)cc2)nc2ccccc21` was run?
Its inhibition is 3%.
